High-throughput results from PubChem.
Only some compounds are listed: those with a hit (about 5.3% of all), similar ones and a draw of the others.
Vaccinia mCherry = vaccinia inhibition (mCherry reporter); Vaccinia virus mCherry reporter infection, fluorescence; Potency, µM (series often up to 36.5 µM), for inactives: at the highest dose activity change, negative = inhibition, most hits filed as inhibitors; actives 0.63% (n = 310,000); calls by dose curve; tested in A549 cells; note: nearly all actives have a fitted effect of over 35% in size
Marburg entry inh = inhibitors of Marburg virus binding or cell entry | Marburg virus pseudotyped entry inhibition, cell reporter | Potency, µM (highest dose often 37.8 µM), inactives show top-dose activity change, negative = inhibition, actives largely listed as inhibitors | actives 1.8% (n = 300,000) | AID 540276; calls by dose curve; tested in HEK293 cells
HCV inhibitor = inhibitors of hepatitis C virus infection; Huh7.5.1 HCVcc-Cre infection, luciferase reporter, 44 h; actives 3.4% (n = 340,000); Potency, µM (titrated, usually from 41.8 µM), for the others: top-dose activity change, negative = inhibition, usual class: inhibitors; active = well fitted inhibition curve with a large enough effect; inconclusive = small, poorly fitted or top-dose-only effect, or another doubt; inactive = no such curve, though single readings can be large or run the other way
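Whole-lifecycle infectious HCVcc-Cre system; cells 1,000/well, compound then virus (~0.5 moi) added 4 h after plating, 44 h culture. Luciferase read 15 sec following 15 min substrate incubation, room temp.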
VACV Venus inh = inhibitors of vaccinia virus (Venus reporter). actives 0.46% (n = 330,000). Vaccinia virus Venus reporter expression, fluorescence. Potency, µM (doses to about 36.5 µM), for inactives: top-dose activity change, negative = inhibition, most hits filed as inhibitors; calls by dose curve; tested in A549 cells; note: nearly all actives have a fitted effect of over 30% in size
FMDV antiviral = antivirals against foot and mouth disease virus | FMDV antiviral cell-based qHTS | Potency, µM (doses to about 57.9 µM), for inactives: at the highest dose activity change, negative = inhibition, most hits filed as inhibitors | actives 1.2% (n = 410,000) | AID 1159524; calls by dose curve; tested in HEK293T cells; note: read-out not given here; nearly all actives have a fitted effect of over 45% in size
LASV entry inh = blocks Lassa virus binding to or entry into cells. Lassa virus pseudotype entry inhibition, cell reporter. Potency, µM (series often up to 37.9 µM), inactives show top-dose activity change, negative = inhibition, most hits filed as inhibitors. actives 1.2% (n = 300,000). AID 540256; calls by dose curve; tested in HEK293 cells; note: nearly all actives have a fitted effect of over 50% in size
The depositor's hits bear a star; i = inactive; ? = inconclusive; . = no result shown; ! = a repeat was not active; [ ] = remark or other dose. % is set by controls: 0 for no effect and ±100 for the full control effect; potency is the fitted concentration of half-maximal effect.

SMILES	Vaccinia mCherry	Marburg entry inh	HCV inhibitor	VACV Venus inh	FMDV antiviral	LASV entry inh
O=C(NCCCN1CCOCC1)C(=O)N/N=C/c1c(Cl)cccc1Cl	-4.4%	-13.4%[46.1 µM]	7.7%	8.0%	19.5%	1.6%
CC(O)C1C=CC=CC(=O)OC2CC3OC4C5OC5(C)C(O)CC4(COC(=O)C(O)C(C)CCO1)C2(C)C31CO1 (centres undefined)	.	0.126µM*	.	.	.	.
COc1ccc(N2C(=O)CSC23C(=O)N(CC(N)=O)c2ccccc23)cc1 (centres undefined)	2.3%	.	.	3.6%	-14.7%	25.1%[46.1 µM]
CCCCn1c(C)cc2c(c1=O)[C@H]1O[C@](CCCC)(Cc3cc(C#N)ccc31)O2	.	-17.9%[14.2 µM]	.	.	.	?
Cc1cc(C)cc(OCC(=O)N/N=C/c2ccc([N+](=O)[O-])o2)c1	?	?	11.2µM*	?	-9.6%	?
O=C1Nc2ccc(I)cc2/C1=C/c1cc(Br)c(O)c(Br)c1	i	?	.	-12.4%	-18.7%	-0.1%
O=C(NCc1nnc2n1CCN(C(=O)/C=C/c1ccccc1)CC2)c1cccc(F)c1	-11.6%	.	.	-3.7%	5.1%	.
COC(=O)[C@@H]1CCCN1Cc1ccc2c(c1)CN(Cc1cc(OC)c3c(c1)OCO3)CCO2	-8.7%	.	.	-7.5%	-9.2%	.
CCOc1ccc(Cl)cc1S(=O)(=O)N1CCC(C(=O)NCc2ccncc2)CC1	-17.2%	2.7%[46.1 µM]	9.4%	-3.2%	7.8%	0.9%[46.1 µM]
C#CCOCCOCCOCCNc1nc(N2CCN(C(=O)CCCCCCCCCCNC(=O)Cn3cc(CCCCCN)nn3)CC2)nc(N2CCN(C(=O)CCCCCCCCCCNC(=O)[C@H](CO)n3cc(CCCCCN)nn3)CC2)n1	i	.	31.6µM*	?	-20.1%	.
NC(N)=Nc1ccc(/C=C2\C=Cc3ccccc32)cc1	-17.0%	.	.	?	.	.
COCc1c(C(=O)N2CCC(c3ccccc3)CC2)cnn1-c1nccc(-c2cc(C)sc2C)n1	14.1µM*	.	.	?	29.6%	.
CCCNc1nc(-c2ccccc2)c(C(=O)OCC)cc1C#N	.	?	3.16µM*	?	?	?
O=C(/C=C/c1ccccc1)CCN1CCOCC1	10µM*	?	?	?	?	?
CCn1c(=O)cc(SCC(=O)N2CCN(c3ccccc3F)CC2)c2ccccc21	-5.7%	?	14.1µM*	-4.5%	?	5.7%[46.1 µM]
Cc1c(CCOC(=O)C23CC4(C)CC(C)(CC(C)(C4)C2)C3)sc[n+]1CC(=O)c1ccccc1	?	?	11.5%	?	28.2µM*	-13.5%
Cc1ccc(OCCC(=O)Nc2ccc(C)c(S(=O)(=O)N3CCOCC3)c2)cc1	.	.	?	.	2.4%	.
C(=C\c1ccccc1)/CN1CCN(C(c2ccccc2)c2ccccc2)CC1	i	20.6µM*!	1.1%[8.37 µM]	-25.3%	0.0%	14.6µM*!
O=C(O)C#CC(=O)O	i	.	.	-13.2%	.	.
COc1cccc(CN(C)C(=O)c2cccc(S(=O)(=O)N3CCN(Cc4ccccc4)CC3)c2)c1OC	-7.8%	?	7.94µM*	-21.9%	?	?
O=C(CCCn1c(=O)[nH]c2cc(Cl)ccc2c1=O)NCCCN1CCCC1	.	11.1%[46.1 µM]	12.4%	-8.1%	-2.3%	21.7%
Cc1cc(C)c2c(n1)nn1c(NCCOCCO)cc(C)nc21	-5.8%	3.7%	5.3%	-8.3%	1.3%	0.1%
Cc1sc2ncnc(N3CCC(C(=O)NNC(=O)COc4ccccc4Cl)CC3)c2c1C	?	?	?	-23.4%	35.5µM*	5.3%
CC(CCN1CCCc2nc(C)c(C)cc21)=NO[C@H](C)c1cn([C@H](CO)Cc2ccccc2)nn1	.	-41.4%[14.2 µM]	.	.	.	.
CCOc1ccccc1NC(=O)c1cnn2c(C(F)F)cc(-c3ccccc3)nc12	?	?	.	-21.8%	-7.1%	-1.4%[46.1 µM]
SMILES	Vaccinia mCherry	Marburg entry inh	HCV inhibitor	VACV Venus inh	FMDV antiviral	LASV entry inh
CC12CC[C@H]3[C@@H](CCC4(O)C[C@H](O)CCC34/C=N/NC(=O)c3ccccc3[N+](=O)[O-])C1(O)CCC2C1=CC(=O)OC1 (some centres undefined)	?	?	-4.4%	10µM*	-23.4%	?
O=C1Nc2ccc(C(=O)c3ccco3)cc2/C1=C/c1cc(Cl)c(O)c(Cl)c1	.	.	.	.	.	3.15µM*
O=c1[nH]cn[nH]1	-1.0%	.	0.562µM*	-6.2%	-14.9%	.
O=c1[nH]c2c(-c3nc(-c4ccc(Cl)cc4)cs3)c(O)cn2c2ccccc12	25.5%	.	.	-3.1%	.	.
Cc1nc2ccccc2n1Cc1ccccc1	.	.	?	.	-21.2%	.
COc1ccc(C)cc1-n1nnc(-c2nc(-c3ccccc3Cl)no2)c1N	-17.4%	.	.	-13.5%	29.3%	2.9%[46.1 µM]
COc1cc(-c2cc(C)c3c(OC)ccc(OC)c3n2)cc2c1OCCN(Cc1cn(C)nc1C)C2	11.7%	.	.	21.6%	-2.9%	.
CCC1CCCCN1CCCNC(=O)c1ccc2c(=O)n(Cc3ccc(OC)cc3)c(=O)[nH]c2c1 (centres undefined)	.	?	14.1µM*	.	-26.1%	?
O=C(O)CCCN1C(=O)C2C3C=CC(C2C1=O)C1C(=O)N(CCCC(=O)O)C(=O)C31 (centres undefined)	-10.4%	0.2%	8.7%	-5.3%	-8.9%	-13.8%
O=C1Nc2ccc(I)cc2C1=Cc1cc(Br)c(O)c(Br)c1	?	0.1%	.	29.0%	.	?
O=C1/C(=C\c2cccnc2)SC(=S)N1C1CCS(=O)(=O)C1 (centres undefined)	.	?	-9.7%	.	?	?
CC(C)(C)C1CCc2c(sc(NC(=O)c3cc4ccccc4c(=O)o3)c2C(N)=O)C1 (centres undefined)	-2.9%	10.3%[46.1 µM]	.	4.0%	-21.9%	?
Cn1cccc1C(=O)N1CCC2(CC1)CN(C(=O)Nc1cccc(F)c1)C2	.	.	.	.	0.2%	.
O=C(Nc1ccccc1F)C1CCCN1S(=O)(=O)c1cccc2nsnc12 (centres undefined)	.	.	12.4%	.	-11.3%	.
COc1cc2c(cc1OC)CN(c1ccc3ccccc3n1)CC2	?	-19.3%[46.1 µM]	12.6µM*	?	-22.7%	27.7%
COC(=O)C1CCCCN1Cc1nc(N2CCCN(C(C)=O)CC2)c2ccccc2n1 (centres undefined)	-7.7%	.	.	-5.3%	-8.7%	.
O=C(COc1ccc(C(=O)c2ccccc2)cc1)NC1CCCCCC1	-22.9%	?	11.2µM*	-15.0%	?	?
O=C(CCSCc1ccccc1Cl)N1CCN(c2ccc(F)cc2)CC1	-16.0%	.	.	-14.0%	3.1%	10.1%[46.1 µM]
OCC1(Cc2ccc(Cl)cc2)CCN(CCCc2ccccc2)CC1	i	?	12.6µM*	-24.1%	-17.2%	?
CCC(=O)Nc1cc(-c2nc3cc(C)cc(C)c3o2)ccc1C	-17.8%	.	.	-19.5%	36.1%	0.7%[46.1 µM]
CSCCC(NC(=O)c1ccccc1)C(=O)N1CCN(C(c2ccccc2)c2ccccc2)CC1 (centres undefined)	?	-28.0%	12.6µM*	?	?	14.1µM*
COc1cc(C2CC(=O)N(Cc3ccc(F)cc3)c3ccccc3S2)cc(OC)c1OC (centres undefined)	-27.4%	?	.	-23.4%	14.1µM*	.
COc1ccc(OC(=O)N2CCOCC2)cc1	.	.	3.5%	.	42.7%	.
